PI5P4Ka inh: inhibitors of human PI5P4K alpha | P48426 | PI5P4Kalpha enzyme, ADP-Glo luminescence, 60 min; active compounds read low | max response, % | hit rate 1.2% among 330,000 | AID 652105; active = max response of -50% or lower; inconclusive = between -30% and -50%; inactive = -30% or higher; also: value at the top dose of about 77 µM; % is scaled to controls: 0 for no effect and ±100 for the full control effect
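Quantitative HTS of the MLSMR library against PI5P4Kalpha with substrate. ATP added last at 5 microM final; room temperature, 60 minutes. Remaining ATP depleted, ADP converted and read as luminescence.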
VDR inhibitor: blocks the human vitamin D receptor. Potency, µM, without a hit: max response, negative = inhibition, actives largely listed as inhibitors. VDR-SRC2-3 peptide fluorescence polarization, 2 h. hit rate 0.93% among 400,000. P11473; also: potency is read from the fitted curve at half-maximal effect; % is scaled to controls: 0 for no effect and ±100 for the full control effect
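VDR–SRC2-3 interaction, FP format. Cmpds 23 nl via pintool, brief spin, 2 h ambient incubation.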
PLK1 PBD inh: blocks phosphopeptide binding to human PLK1 polo-box domain; P53350; Plk1 PBD binding of FITC phosphopeptide, fluorescence polarization; Potency, µM, inactives show max response, negative = inhibition, usual class: inhibitors; hit rate 2.8% among 360,000; AID 720504; also: potency is read from the fitted curve at half-maximal effect; series mostly up to about 57 µM; % is scaled to controls: 0 for no effect and ±100 for the full control effect; nearly all actives have a fitted effect of over 65% in size
Target sequence (P53350 whole entry, looked up, the tested form may be a part): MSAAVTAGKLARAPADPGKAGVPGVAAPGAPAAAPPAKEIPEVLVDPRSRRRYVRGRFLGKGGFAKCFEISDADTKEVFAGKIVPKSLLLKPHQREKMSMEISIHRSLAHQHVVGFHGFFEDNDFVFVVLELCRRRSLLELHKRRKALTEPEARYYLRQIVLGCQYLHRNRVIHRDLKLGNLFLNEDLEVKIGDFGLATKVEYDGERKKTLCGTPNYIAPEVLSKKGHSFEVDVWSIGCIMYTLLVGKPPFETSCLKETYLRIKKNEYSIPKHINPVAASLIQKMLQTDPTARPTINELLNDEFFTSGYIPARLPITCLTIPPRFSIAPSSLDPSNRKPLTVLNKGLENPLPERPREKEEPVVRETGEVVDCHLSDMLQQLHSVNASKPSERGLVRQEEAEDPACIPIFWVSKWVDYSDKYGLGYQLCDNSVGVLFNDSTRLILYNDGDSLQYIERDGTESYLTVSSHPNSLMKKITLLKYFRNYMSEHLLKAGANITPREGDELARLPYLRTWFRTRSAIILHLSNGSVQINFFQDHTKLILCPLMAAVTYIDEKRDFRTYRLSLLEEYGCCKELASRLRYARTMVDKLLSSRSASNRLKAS
WRN helicase inh: WRN helicase (human) inhibition. AID 651768. hit rate 0.46% among 360,000. Potency, µM (highest dose often 114 µM), inactives show top-dose activity change, negative = inhibition, actives largely listed as inhibitors. WRN helicase unwinding, fluorescent forked duplex, kinetic. Q14191; also: potency is read from the fitted curve at half-maximal effect; % is scaled to controls: 0 for no effect and ±100 for the full control effect; nearly all actives have a fitted effect of over 55% in size
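WRN at 20 nM final was preincubated with compound for 15 min at room temperature; reaction started with 100 nM forked duplex oligonucleotide carrying fluorophore and quencher plus 2 mM ATP (final). Unwinding followed kinetically by red fluorescence (ex 525/em 598 nm).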
FEN1 inh: blocks human flap endonuclease 1. hit rate 0.35% among 390,000. Potency, µM (highest dose often 114 µM), inactives show top-dose activity change, negative = inhibition, hits mostly inhibitors. P39748. AID 588795. Recombinant FEN1 flap cleavage, fluorescence, 15 min; also: potency is read from the fitted curve at half-maximal effect; % is scaled to controls: 0 for no effect and ±100 for the full control effect; nearly all actives have a fitted effect of over 65% in size
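In this screen, 50 nM flap DNA substrate was added to 10 nM FEN1 pretreated with compound for 15 min at room temperature; cleavage was followed with reads at 0 and 15 min, and Hill fitting gave concentration–response parameters.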
TCR act: T cell receptor activation | 330,000 tested, under 10 active | primary human leukocytes, anti-CD3, IL-2 HTRF, 48 h | Potency, µM (series often up to 9.22 µM), for the others: top-dose activation of IL-2 secretion, actives largely listed as activators; also: % of control where 0% means no effect
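Activity was scored as IL-2 release from primary human leukocytes given only a TCR signal (a-CD3 beads) plus compound for 48 hr. Detection used a two-antibody HTRF format read at 665nm.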
The depositor's hits bear a star; ? = inconclusive; . = no result shown; [ ] = another dose, or the depositor's remark. Shown are actives, neighbours in structure and some others; about 3.7% of the full set was active somewhere. Unless noted, calls follow the shape of the dose curve; as a rule, active = well fitted curve in the direction sought with a large enough effect; inconclusive = small, poorly fitted or top-dose-only effect, or another doubt; inactive = no such curve, though single readings can be large; an effect the other way counts as inactive or inconclusive.

SMILES	PI5P4Ka inh	VDR inhibitor	PLK1 PBD inh	WRN helicase inh	FEN1 inh	TCR act
COc1cccc(NC(=O)C(=O)NCCc2csc(-c3ccc(C)cc3)n2)c1	.	9.6%	.	.	-1.6%	.
CC1Cc2ccccc2N1C(=O)COC(=O)c1ccc([N+](=O)[O-])o1 (configuration not stated)	-7.3	-23.6%	-19.6%	-17.9%	28.2µM*	-0.3%
C=CCn1c(SCc2cc([N+](=O)[O-])cc3c2OCOC3)nc2cc(C(=O)O)ccc2c1=O	-73.8*	-6.1%	-12.8%	-5.2%	-23.9%	-3.6%
CC(=O)Nc1ccc(S(=O)(=O)NCCc2csc3nc(-c4cccc(C)c4)nn23)cc1	.	12.0%	.	.	-7.1%	.
CCOc1cccc(C=Nc2cc(C)cc(C)c2O)c1O	-5.5	?	23.8µM*	9.0%	2.4%	-2.6%
COCCNC(=O)CCCN1C(=O)CCn2nc(-c3cccn3C)cc21	.	7.8%	.	.	15.8%	.
O=C1NC(=O)C(=Cc2ccc(Cl)c(Cl)c2)S1	-26.0	-20.8%	-18.0%	-1.4%	0.3%	3.0%
CCOC(=O)c1c(C)[nH]c(N=Nc2ccc(C)cc2)c1C	.	-0.1%	-5.4%	-21.9%	-12.1%	-5.2%
CCC1(c2ccccc2)CN(C)C1=O (configuration not stated)	0.5	.	-7.7%	9.5%	.	.
O=c1c2ccccc2c(-c2n[nH]c(=S)o2)nn1Cc1ccccc1	-85.5*	-13.0%	?	-2.7%	-4.2%	6.6%
N#C/C(=C/c1ccc(-c2ccc([N+](=O)[O-])cc2)o1)C(=O)Nc1nc(-c2cccs2)cs1	-65.7*	23.5%	?	?	-7.0%	-5.8%
CCn1c(Cl)c(C=O)s/c1=N\S(=O)(=O)c1ccccc1	-11.4	3.16µM*	11.9µM*	39.8µM*	-18.1%	-3.9%
Cc1ccc(S(=O)(=O)Nc2c(C(=O)O)[nH]c3ccccc23)c(C)c1	-11.7	-22.1%	26.7µM*	-3.9%	-11.7%	-2.4%
O=C1c2ccccc2-c2nc3ccccc3cc21	-8.6	-1.9%	-7.6%	-1.3%	-22.1%	-1.3%
O=C(CN(c1cccc(Br)c1)S(=O)(=O)c1ccccc1)N1CCc2ccccc2C1	.	-7.3%	.	.	0.3%	.
O=C(O)c1cc(=O)c2c(Cl)cc(Cl)cc2[nH]1	-58.9*	-10.2%	-3.1%	-2.1%	15.3%	-14.5%
CCN(C(=O)c1cc2c(Cl)nc3ccccc3c2s1)c1cccc(Cl)c1	.	-1.4%	.	.	-9.2%	.
C#CC(C)OC(=O)Nc1cccc(Cl)c1 (configuration not stated)	.	-2.0%	.	.	.	.
COc1cc(-c2nn3c(COc4ccccc4)nnc3s2)cc(OC)c1OC	-7.2	?	26.7µM*	15.8%	-4.9%	-0.7%
CCOc1ccc(CCNC(=O)c2nn(C)c3c2CSc2ccc(C)cc2-3)cc1OCC	.	4.5%	.	.	-26.6%	.
CCCS(=O)(=O)N1CC(=O)N(c2ccc(C)c(Cl)c2)C(C)(C(=O)NC2CCCCCC2)C1 (configuration not stated)	.	11.8%	.	.	?	.
O=C(COc1ccccc1)Nc1nc(-c2ccncc2)cs1	-25.0	-8.8%	26.7µM*	1.0%	-3.2%	4.0%
Cc1ccc(O)c(N=NC2=C(O)CC(C)(C)CC2=O)c1	-22.2	9.3%	6.2%	-10.2%	6.2%	-1.9%[46.1 µM]
CCCCN(C)CCNC(=O)c1cc(-c2cccnc2)nc2ccc(S(=O)(=O)N3CCC(C)CC3)cc12	-8.2	?	26.7µM*	4.4%	12.7%	-2.0%
O=C(O)c1ccc(N2C(=O)CC(N3C(=O)/C(=C/c4ccc(Cl)cc4)SC3=S)C2=O)cc1 (configuration not stated)	-63.6*	?	26.7µM*	2.4%[11.6 µM]	-22.7%	-3.2%
SMILES	PI5P4Ka inh	VDR inhibitor	PLK1 PBD inh	WRN helicase inh	FEN1 inh	TCR act
C=CCNc1nnc(SC2CC(=O)N(c3ccc(OC)cc3)C2=O)s1 (configuration not stated)	.	-19.5%	26.7µM*	-2.5%	-11.0%	.
CS(=O)(=O)c1cc([N+](=O)[O-])c(Sc2nc3ccccc3[nH]2)c([N+](=O)[O-])c1	.	35.5µM*	1.5µM*	56.2µM*	-15.6%	-2.6%
NS(=O)(=O)c1ccc(CCNc2nc3c(-c4cccc(F)c4)nnn3c3ccc(Cl)cc23)cc1	.	-8.4%	.	.	2.4%	.
S=C(c1ccc(N2CCCC2)cc1)N1CCCCC1	-27.8	-19.6%	8.44µM*	0.2%	-7.3%	0.4%
Cc1ccc2nc(Cl)c(/C=N/Nc3ccc(C(=O)O)cc3)cc2c1	-16.4	-21.7%	?	-32.0%	44.7µM*	-8.0%
COc1cc(OC)cc(C(=O)Nc2cc(-c3nc4cccnc4s3)ccc2C)c1	.	0.2%	.	.	-16.8%	.
COc1ccc(-c2cc(C(F)(F)F)nc(SCC(=O)NC(C)c3ccccc3)n2)cc1 (configuration not stated)	.	-11.9%	.	.	1.6%	.
CN1CCc2[nH]c3ccc(Cl)cc3c2C1	.	2.7%	.	.	17.4%	.
CCOC(=O)c1c(S(=O)(=O)N2CCC(C(=O)N3CCN(c4cc(C)ccc4C)CC3)CC2)c(C)n(C)c1C	.	11.9%	.	.	-15.8%	.
CCOc1cc(/C=C\c2nc(O)c([N+](=O)[O-])c(=O)[nH]2)ccc1OC(C)CC (configuration not stated)	?	?	-19.9%	-17.2%	-4.1%	-14.0%
c1ccc(CNc2ccnc(-c3ccoc3)n2)cc1	.	79.4µM*	.	.	.	.
Cc1ccc(C(=O)O/N=C(\N)c2ccccn2)c(C)c1	-56.6*	-9.6%	-3.8%	-2.5%	0.1%	.
N#Cc1ccccc1Cn1cc(/C=C/[N+](=O)[O-])c2ccccc21	-4.9	31.6µM*	?	-9.4%	-4.8%	-9.4%
Cc1cc(C)c2c(c1)C(=O)/C(=C/c1ccc(C(=O)O)cc1)CC2	-2.8	-28.1%	-10.9%	-9.9%	1.6%	3.1%
COc1ccc2c(c1)-c1ccccc1S(=O)(=O)N2C(C)=O	.	-2.0%	26.7µM*	-6.5%	-2.1%	2.8%
Cc1ccc(Cl)c2c1=NC(=O)C=2c1[nH]c(=S)[nH]c1O	-74.8*	?	-17.0%	-3.3%	-14.4%	-7.1%
Cc1ccc(C(=O)Nc2cccc([N+](=O)[O-])c2)cc1S(=O)(=O)Nc1cccc(C(=O)O)c1	8.5	-24.9%	15µM*	-22.2%[57.1 µM]	-4.4%	4.8%
CC1CCc2nn(CC(=O)NCc3ccc(F)cc3)cc2C1 (configuration not stated)	3.4	-14.0%	?	3.0%	22.0%	1.1%
Cc1cc(O)c(C(C)C)cc1N=Cc1ccccc1O	-1.8	39.8µM*	10.3%	1.3%	?	5.9%
FC(F)(F)c1ccccc1/C=N/n1c(C2CCCCC2)n[nH]c1=S	-1.1	-9.8%	26.7µM*	-5.5%	-6.7%	5.4%
COCCNc1ncnc2ccc(-c3ccc(N(C)C)cc3)cc12	.	39.8µM*	.	.	.	.
CCCCN1/C(=C/c2ccc3ccccc3[n+]2CC)Sc2ccccc21	-17.6	7.7%	9.8%	-2.4%	39.8µM*	8.5%
O=C(Nc1cc(N2CCCCC2)ncn1)c1ccc(F)cc1	-8.1	-17.1%	29.9µM*	4.2%	19.3%	6.4%
CC(=O)N(c1ccc2oc(=O)sc2c1)S(=O)(=O)c1ccc(C(=O)O)cc1	?	79.4µM*	?	?	-19.8%	2.5%

High-throughput results: PubChem BioAssay, National Center for Advancing Translational Sciences (NCATS)
